# A selection: hits, their analogues and other compounds. The true share with any hit is near 2.1%.
# aSyn rescue: qHTS of alpha-syn Inhibitors. 370,000 compounds, 0.14% hits. Potency, µM (highest dose often 46.1 µM), inactives show at the highest dose growth rescue (activation), most hits filed as activators. Yeast expressing alpha-synuclein, growth rescue, BacTiter-Glo, 24 h; further: % of control where 0% means no effect; nearly all actives have a fitted effect of over 65% in size
#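 Screening used galactose-induced yeast with toxic alpha-synuclein levels, exposed to compound for 24 hr at 30 deg C. Cell growth, read with BacTiter-Glo luminescence, gave the measured signal.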
# FUS suppressor: qHTS for Suppressors of FUS Proteinopathy: Primary screen using FUS-linked yeast assay; 390,000 compounds, 0.24% hits; AID 1347120, 2019; S. cerevisiae FUS-expressing, growth rescue, OD600, 24 h; Potency, µM (top dose mostly 76.6 µM), usual class: activators;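 further: plate controls were DMSO vehicle for no effect and reference control for full effect; nearly all actives have a fitted effect of over 55% in size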
#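 Galactose (2%) drives FUS expression in yeast precultured in raffinose; seeding density OD 0.005. Test compounds incubated 24hr at 30C and 99% humidity before absorbance at 600 nm was measured.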
# TDP-43 yeast inh: qHTS of TDP-43 Inhibitors; TDP-43 expressing yeast growth rescue, BacTiter-Glo, 24 h; Potency, µM (series often up to 46.1 µM), without a hit: at the highest dose growth rescue (activation), hits mostly activators; 410,000 compounds, 1.8% hits; further: % of control where 0% means no effect; nearly all actives have a fitted effect of over 50% in size
#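 Cell-based yeast growth screen: TDP-43 expression induced in galactose, inoculum OD600=0.02 after raffinose pregrowth to mid-log. Read-out BacTiter-Glo luminescence at 24 hr, 30 deg C; inhibition of toxicity seen as signal increase.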
# Abeta rescue: qHTS for compounds that reverse cellular toxicity of Amyloid beta (A-beta) peptide in yeast: Primary Screen | Potency, µM (top dose mostly 46.1 µM), usual class: activators | 410,000 compounds, 0.063% hits | yeast expressing A-beta42, growth rescue, OD600, 48 h; response scale: 0% DMSO, 100% iron-clioquinol control | AID 1347071, 2019; further: nearly all actives have a fitted effect of over 55% in size
#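 Yeast A-beta toxicity model in growth medium with pinned compounds, 48 h at 30 C; growth read as absorbance at 600 nm. Normalized to FeCl3/clioquinol equimolar mix (positive) and DMSO (negative).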
# * hit, by the source's call; i = inactive; ? = inconclusive; / = no result shown; [ ] = another dose, or the depositor's remark. The call rests on the fitted dose curve; in most records, active means well fitted curve in the direction sought with a large enough effect; inconclusive means small, poorly fitted or top-dose-only effect, or another doubt; inactive means no such curve, though single readings can be large; an effect the other way counts as inactive or inconclusive. Potency means the concentration at half of the fitted maximal effect.
SMILES,aSyn rescue,FUS suppressor,TDP-43 yeast inh,Abeta rescue
N/C(=N\OC(=O)c1cccc2ccccc12)c1ccc(Br)cc1,-49.0%,i,?,i
COc1ccc(-c2nc(CSCC(=O)NCc3ccccc3Cl)c(C)o2)cc1OC,/,i,25.1µM*,i
CCCCCCn1c(-c2cccs2)n[nH]c1=S,1.7%,i,-11.5%[0.397 µM],6.31µM*
O=C(c1ccc(N2CCN(C(=O)c3ccccc3Br)CC2)cc1)c1cccc(F)c1,19.4%,i,14.1µM*,i
O=C(CCCC(=O)OCC(Cl)=C(Cl)Cl)Nc1cccc2ccccc12,-5.5%,i,20.3%,i
Brc1ccc(CSc2nnc(-c3ccccn3)n2Cc2ccco2)cc1,-1.0%,i,2.0%,i
COC(=O)Cc1[nH]nc2c1C1(C(=O)N(Cc3ccc(Cl)cc3)c3ccccc31)C(C#N)=C(N)O2 (stereo unspecified),-4.4%,i,-4.2%,i
COc1ccc(C(C)=O)cc1COC(=O)CCNS(=O)(=O)c1ccc(C)c(C)c1,1.7%,i,0.0%,i
COc1cc(NC(=O)Cc2cccs2)cc(OC)c1,-3.4%,i,14.6%,?
COc1ccccc1NC(=O)c1nc(S(=O)(=O)Cc2ccccc2)ncc1Cl,3.7%,i,-9.4%,i
O=c1c(S(=O)(=O)c2ccccc2)cn(Cc2ccc(F)cc2)c2cc(N3CCOCC3)c(F)cc12,/,i,0.5%,i
COc1cc(-c2coc3c(C(=O)NCc4ccccc4)cccc23)ccc1O,4.2%,?,12.6µM*,i
Cc1cc(C)cc(C(=O)NCC(=O)N2CCN(c3cccc(Cl)c3)CC2)c1,2.4%,i,12.6µM*,i
OCc1cccc(-c2cnc3c(Nc4cccc(OC(F)(F)C(F)F)c4)nccn23)c1,-7.3%,?,20µM*,i
CC(=O)c1sc(N/N=C\c2cccc(Br)c2)nc1C,-11.2%,?,17.8µM*,i
O=C(O)CCc1ccc(-c2ccc(Br)cc2)o1,-43.8%,i,3.16µM*,i
OC(CN1CCN(Cc2ccccc2)CC1)c1ccc(Br)cc1 (stereo unspecified),2.5%,i,20.5%,i
O=C(NCc1ccco1)c1ccc2c(c1)N(Cc1ccccc1)C(=O)c1ccccc1S2,/,31.6µM*,15.0%,i
Cc1cccc(-c2nnc(C3CCN(S(=O)(=O)c4cccc(Cl)c4)CC3)o2)c1,/,?,15.8µM*,i
COc1ccccc1CNC(=O)CSCc1nc(-c2ccc(OC)c(OC)c2)oc1C,/,i,0.0%,i
COC(=O)c1cc(C)nc2c1c(=O)nc(SCc1c(C)cc(C)cc1C)n2C1CC1,/,i,?,i
CCOC(=O)c1cc(-c2ccccc2C)n(CC2CC(c3cccc([N+](=O)[O-])c3)=NO2)n1 (stereo unspecified),6.8%,i,20µM*,i
CC1CCCCC1NC(=O)COC(=O)c1ccc(N(C)C)cc1 (stereo unspecified),6.0%,i,15.8µM*,i
COc1cc2ccccc2cc1C(=O)N1CCN(c2ccccc2O)CC1,0.5%,?,12.6µM*,i
C=CCNC(=O)N1CCCC(C(=O)c2cccc(OC(C)C)c2)C1 (stereo unspecified),-1.8%,i,7.2%,i
SMILES,aSyn rescue,FUS suppressor,TDP-43 yeast inh,Abeta rescue
COc1cccc(-c2cnc3c(NC=O)cc(-c4ccc(OC)cc4OC)cn23)c1,-7.0%,?,22.4µM*,i
CCOc1cc(CO)c(Br)cc1OCC(=O)O,2.3%,i,-17.9%,i
Cc1cc(Nc2ccc(C(C)C)cc2)n2ncnc2n1,20.5%,i,11.2µM*,i
O=C(CCc1nnc2ccc(N3CCCCC3)nn12)NCc1ccco1,2.3%,i,8.2%,i
Oc1ccccc1-c1n[nH]c(-c2ccccc2O)n1,5.1%,/,-19.0%,i
Cc1ccccc1OCC(=O)NNC(=S)NC(=O)c1ccccc1[N+](=O)[O-],0.2%,i,0.0%,i
c1ccc(-c2ncnc3ccccc23)cc1,-2.9%,/,12.6µM*,i
Cc1ccc(-c2nnc(-c3cccnc3)o2)cc1,-1.4%,i,5.2%,i
O=C(NC(=S)Nc1ccc(S(=O)(=O)NC2CCCCC2)cc1)c1cccs1,?,?,22.4µM*,?
Cc1ccc(C2=CC(=O)C[C@H](c3ccc(F)cc3)C2)cc1,14.4%,i,15.8µM*,i
COc1ccc(C(=O)O/N=C(\C)c2cnccn2)cc1,7.8%,i,17.8µM*,i
COc1cc(/C=C/C(=O)c2ccccc2O)cc(OC)c1OC,13.2%,i,15.8µM*,i
Cn1ccc2ccc(C3=CC(=O)C[C@H](c4ccc(F)cc4)C3)cc21,11.9%,i,15.8µM*,i
COc1cc(OC)cc(C(=O)NC(=S)NNC(=O)Cc2cccs2)c1,?,i,12.6µM*,i
O=C(Oc1ccc(C(=S)N2CCOCC2)cc1Cl)c1ccccc1F,-20.6%,i,11.8%,i
CCC(C(=O)Nc1cc(F)ccc1F)n1nc(-c2cc(C)ccc2C)ccc1=O (stereo unspecified),/,i,22.4µM*,i
CCOc1ccccc1N1CCN(C(=O)c2ccccc2)CC1,-3.1%,i,14.6%,i
Cc1ccc(NC(=O)COc2ccccc2)cc1S(=O)(=O)N1CCCCCC1,-3.9%,i,25.9%,i
O=C(Nc1ccc2nn(-c3ccc(F)cc3)nc2c1)c1cccnc1,-3.7%,i,?,i
COc1ccc(-n2nnnc2-c2cccc(OC)c2)cc1,2.2%,i,12.6µM*,i
CC(=O)COc1ccc2c(-c3ccccc3)cc(=O)oc2c1C,-15.5%,i,?,i
COc1ccc(/C=N/NC(=O)c2ccc(Cl)cc2Cl)cc1COC(C)=O,6.6%,/,6.8%,i
CN(C)c1ccc(NC(=O)CSc2nc3ccccc3c(=O)n2C2CCCCC2)cc1,7.5%,?,19.4%,i
O=C(C1CCN(S(=O)(=O)c2ccccc2)CC1)N1CCc2ccccc21,0.0%,i,19.6%,i
CCNC(=S)N1C2CCC1CC(NC(=O)Nc1ccc(C(=O)OCC)cc1)C2 (stereo unspecified),-0.6%,i,-17.7%,i
COc1ccc(NC(=O)CN(C)C(=O)CC2CCCC2)cc1,1.6%,i,0.0%,i

# Source: PubChem BioAssay (National Center for Advancing Translational Sciences (NCATS))
